Only some compounds are listed: those with a hit (about 15% of all), similar ones and a draw of the others.
HCV inh – blocks hepatitis C virus; Huh7.5.1 HCVcc-Cre infection, luciferase reporter, 44 h; Potency, µM (titrated, usually from 41.8 µM), usual class: inhibitors; actives 3.4% (n = 340,000)
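Infectious HCVcc-Cre (~0.5 moi) was added to cells just after compound, with cells seeded 4 h earlier at 1,000 per well. Luciferase activity after 44 h culture reported infection; substrate was incubated 15 min at room temperature before reading.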
Sm TGR inh – inhibitors of Schistosoma mansoni thioredoxin glutathione reductase. Potency, µM (doses to about 114 µM), actives largely listed as inhibitors. purified TGR, DTNB reduction, TNB absorbance 405 nm. Q962Y6. actives 3% (n = 360,000). AID 485364; note: nearly all actives have a fitted effect of over 60% in size
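TGR 20 nM + NADPH 100 uM (dispensed conc.), cpd preinc 15 min RT; start with NADPH (500 uM addition) then DTNB (15 mM addition). Kinetic TNB absorbance, 405 nm filter. Four-parameter Hill fit across titration.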
Pf growth 96h – P. falciparum growth inhibition at 96 hours. P. falciparum luciferase reporter growth, 96 h. Potency, µM (series often up to 28.7 µM), hits mostly inhibitors. actives 6.9% (n = 320,000). AID 504834
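Cell-based qHTS: luciferase-tagged P. falciparum in erythrocytes (2% hematocrit, 0.05% parasitemia final) incubated with compounds for 96 hours, 37 C, 5% CO2; luciferase detection reagent then added and luminescence measured.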
HCMV inh – blocks human cytomegalovirus replication; HFF cells, HCMV-luciferase reporter, 72 h; stronger effect = lower value; actives 4.5% (n = 410,000); activity change, negative = inhibition, % at 57.5 µM; in the data active = activity change below about -60%; inconclusive = no clear call, values can overlap the other calls; inactive = above about -39%
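HFF cells seeded 16 h at 37C, treated with compounds, infected with luciferase-reporter HCMV at MOI 1 PFU/cell; luciferase read at 72 h post infection, normalized to buffer-only and Salinomycin controls.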
SARS PLP yeast – SARS-CoV PLP inhibition in yeast; S. cerevisiae expressing SARS-CoV PLpro, growth rescue; Potency, µM (doses to about 32.9 µM), most hits filed as activators; actives 0.19% (n = 330,000); AID 485353; calls by dose curve; note: nearly all actives have a fitted effect of over 55% in size
Pf growth 48h – P. falciparum growth inhibition at 48 hours (one generation) | Potency, µM (series often up to 28.7 µM), hits mostly inhibitors | P. falciparum luciferase growth in erythrocytes, 48 h | actives 5.9% (n = 310,000)
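Here the parasites carry a stable luciferase gene and grow inside erythrocytes in Albumax-based RPMI medium with compound for one erythrocytic cycle. Activity is scored as loss of luminescent signal.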
Large screens that a line does not name were inactive; ! = repeats disagree. Unless noted, calls come from the whole dose curve; as a rule, active = well fitted curve in the direction sought with a large enough effect; inconclusive = small, poorly fitted or top-dose-only effect, or another doubt; inactive = no such curve, though single readings can be large; an effect the other way counts as inactive or inconclusive.

CC1(Cc2cc(Cl)ccc2C(F)(F)F)C(=O)Nc2ccc(-c3ccc(F)c(Cl)c3)cc21 (stereo unspecified)	HCMV inh -63 (no result: HCV inh, Sm TGR inh, Pf growth 96h, SARS PLP yeast, Pf growth 48h)
CN(C)C(=O)c1cccc(-c2ccc3nncn3c2)c1	none (no result: HCV inh, Sm TGR inh, Pf growth 96h, SARS PLP yeast, Pf growth 48h)
COc1cc(Cl)ccc1NC(=O)COc1ccccc1C(=O)N1CCN(c2ccc(O)cc2)CC1	Pf growth 96h inconclusive, HCMV inh inconclusive, Pf growth 48h 5.9µM
COc1cc2c(C(=O)Nc3ccccc3F)cn(C)c(=O)c2cc1OC	Sm TGR inh inconclusive, Pf growth 96h 8.3µM
COc1ccc(NS(=O)(=O)c2cc(NC(=O)Cc3c(F)cccc3Cl)ccc2OC)cc1	HCV inh 13µM, Pf growth 96h inconclusive, Pf growth 48h 5.9µM
CCN(CC)C(=O)CN(c1cc2c(cc1OC)oc1ccccc12)S(=O)(=O)c1ccc(C)cc1	HCV inh inconclusive, Pf growth 48h 12µM (no result: Pf growth 96h)
COc1cc(NC(=O)C2CCN(c3cnc4ccccc4n3)CC2)cc(OC)c1OC	none (no result: HCV inh, Pf growth 96h, SARS PLP yeast, Pf growth 48h)
CCOc1nc(-c2ccccc2)ccc1-c1noc(-c2ccc(C)cc2)n1	none (no result: HCV inh, Pf growth 96h, SARS PLP yeast, Pf growth 48h)
CCn1c(CC2C(=O)N(C)c3ccc(Br)cc32)nc2ccccc2c1=O (stereo unspecified)	none (no result: HCV inh, Pf growth 96h, SARS PLP yeast, Pf growth 48h)
Cc1c(-c2nsc(NC(=O)c3ccc(Cl)cc3)n2)nnn1-c1ccc(C(C)C)cc1	HCMV inh -79 (no result: HCV inh, Pf growth 96h, SARS PLP yeast, Pf growth 48h)
COc1ccc(-c2sc(Nc3ccccc3)n[n+]2-c2ccc(F)cc2)cc1Br	Pf growth 96h 7.4µM, Pf growth 48h inconclusive
Cc1cccc(N2CCN(C(=O)C3CCC(=O)N(Cc4ccccc4F)C3)CC2)c1C (stereo unspecified)	Pf growth 96h 10µM, HCMV inh inconclusive, Pf growth 48h 9.3µM
CCc1ccc(NC2=NCC(=O)N2Cc2ccc3c(c2)OCO3)cc1	Pf growth 96h 9.3µM
CC1(c2ccccc2)CC(C)(C)N(C(N)=O)c2ccccc21 (stereo unspecified)	HCV inh inconclusive, Pf growth 96h inconclusive
Cn1c(O)c(N=Nc2ccccc2[N+](=O)[O-])c2ccccc21	none
O=C(NCc1ccncc1)C1CCCN(S(=O)(=O)c2cc(Cl)ccc2Cl)C1 (stereo unspecified)	HCV inh inconclusive, Pf growth 96h inconclusive, HCMV inh inconclusive, Pf growth 48h inconclusive
COc1ccc(C2=NN(C(=O)CSc3cn(C)c4ccccc34)C(c3ccc(OC)cc3)C2)cc1 (stereo unspecified)	HCV inh inconclusive, Pf growth 96h inconclusive, HCMV inh inconclusive, Pf growth 48h inconclusive
Cc1c(N)cc[n+](CC(=O)c2ccccc2)c1C	HCV inh 8.9µM, HCMV inh -76
COc1cc(SC)ccc1C(=O)Nc1ccc2ncccc2c1	HCV inh inconclusive
COCC(C)NC(=O)CSc1nc2ccccc2n1CCc1ccccc1 (stereo unspecified)	Pf growth 96h 10µM
O=C1CSC(c2ccc(F)cc2)N1c1nc2ccccc2s1 (stereo unspecified)	Pf growth 96h 10.4µM
CSc1oc(-c2cccs2)nc1S(=O)(=O)c1ccccc1	none
Cc1ccc(CNc2ncnc3c2nnn3C)cc1	none (no result: HCV inh, Pf growth 96h, SARS PLP yeast, Pf growth 48h)
Cc1cccc(C)c1OCC(=O)N(Cc1ccc(Cl)cc1)CC1CCCO1 (stereo unspecified)	none (no result: HCV inh, Pf growth 96h, SARS PLP yeast, Pf growth 48h)
CCc1cc2c(=O)c(-c3cnn(-c4ccccc4)c3)coc2c(CN2CCOCC2)c1O	Sm TGR inh inconclusive, Pf growth 96h inconclusive, HCMV inh inconclusive, Pf growth 48h inconclusive
C=C(Br)Cn1c(CCC)nc2ccccc21	Pf growth 96h 10µM
CCc1ccc(C2=NN(CCC(=O)NC3CCCCCC3)C(=O)CC2)cc1	Pf growth 96h 10µM, Pf growth 48h inconclusive
CC(C)(C)c1ccc(C(=O)NCc2nnc(SCC(=O)N3CCCC3)o2)cc1	none (no result: HCV inh, Sm TGR inh, Pf growth 96h, SARS PLP yeast, Pf growth 48h)
Cc1cccc[n+]1CC(=O)Nc1ccccc1	Pf growth 96h inconclusive
O=C(NC1CCCc2ccccc21)c1n[nH]c(=O)c2ccccc12 (stereo unspecified)	HCV inh 22.4µM, Pf growth 96h inconclusive, Pf growth 48h inconclusive
CN1CCN(C(=O)Nc2cccc(-c3ccccc3)c2)CC1	none
Cc1cccc(N2CCN(C(=O)C3CC(=O)N(C4CCCC4)C3)CC2)c1C (stereo unspecified)	HCV inh inconclusive, Pf growth 96h inconclusive, HCMV inh -63
C=CCOc1ccccc1CN(C(=O)CCl)c1ccc2c(c1)OCO2	HCV inh inconclusive, Sm TGR inh 8.9µM, Pf growth 96h 12µM, HCMV inh -99, Pf growth 48h inconclusive
COC(=O)C1=CCCCC(O)=C1C(=O)OC	none (no result: HCV inh, Sm TGR inh, Pf growth 96h, SARS PLP yeast, Pf growth 48h)
CCNC(=S)N1CCC(C(O)(c2ccccc2)c2ccccc2)CC1	Pf growth 96h inconclusive
CCN(CC(=O)NC(C)(C)C)Cc1nc2c(Br)cc(Br)cc2c(=O)[nH]1	HCV inh inconclusive, Pf growth 96h 9.3µM, Pf growth 48h 12µM
CCN(CC)CCN(Cc1cc2cc(C)ccc2[nH]c1=O)C(=O)Nc1ccccc1OC	Pf growth 48h inconclusive (no result: Pf growth 96h)
Cc1ccc(NC(=O)COC(=O)c2cccc3c2C(=O)c2ccccc2C3=O)c(C)c1	HCV inh inconclusive, Pf growth 96h inconclusive, HCMV inh -67, Pf growth 48h inconclusive
CCOc1ccccc1C(=O)N1CCN(c2cccc(Cl)c2)CC1	HCMV inh -85, Pf growth 48h inconclusive (no result: Pf growth 96h)
CCc1ccccc1-n1nnnc1SCC(=O)Nc1ccc(N2CCN(C)CC2)cc1	Pf growth 96h inconclusive, Pf growth 48h 15µM
O=C(COc1ccccc1Cl)Nc1cc(-c2ccccc2F)nn1-c1ccccc1	none (no result: HCV inh, Pf growth 96h, SARS PLP yeast, Pf growth 48h)
Cn1c(=O)c2cc(NC(=S)NC3CCCCC3)ccc2n1-c1ccccc1	none (no result: HCV inh, Sm TGR inh, Pf growth 96h, SARS PLP yeast, Pf growth 48h)
Clc1ccc(C(c2nnnn2C2CCCC2)N2CCSCC2)cc1 (stereo unspecified)	none
C[C@@H]1[C@H](O)C[C@@]23COC(=O)C2=CCCC3[C@@]1(C)CCC1COC(=O)C1 (stereo partly specified)	Pf growth 96h 0.0026µM, Pf growth 48h 0.0033µM
CN(C)CCCn1c(N)c(S(=O)(=O)c2ccccc2)c2nc3ccccc3nc21	none (no result: HCMV inh)
COc1ccccc1C(=O)Nc1ccc(S(=O)(=O)N2CCOCC2)cc1	none
CNC(=S)N/N=C/c1ccc(OCC(=O)Nc2c(C)cc(C)cc2C)c(OC)c1	Pf growth 96h inconclusive, Pf growth 48h 13µM
